“And” between values parts separate entries of the source, which are not always exact repeats. Equal entries are not always repeated. In all, about 360,000 compounds went through this assay and about 25,000 (6.9%) were called active. Entries that show only a call come without a potency. About 9% were inconclusive and are not listed. The call rests on the fitted dose curve; in most records, active means well fitted inhibition curve with a large enough effect; inconclusive means small, poorly fitted or top-dose-only effect; inactive means flat fitted curve, though single readings scatter. Many of the other results were omitted from the sample, so actives are more common in it than they were. The source holds several records for some structures; these can differ, active in one and inactive in another.
Potency means the concentration at half of the fitted maximal effect.

Chain of Luciferin 4-monooxygenase (Photinus pyralis) (P08659 whole entry, looked up): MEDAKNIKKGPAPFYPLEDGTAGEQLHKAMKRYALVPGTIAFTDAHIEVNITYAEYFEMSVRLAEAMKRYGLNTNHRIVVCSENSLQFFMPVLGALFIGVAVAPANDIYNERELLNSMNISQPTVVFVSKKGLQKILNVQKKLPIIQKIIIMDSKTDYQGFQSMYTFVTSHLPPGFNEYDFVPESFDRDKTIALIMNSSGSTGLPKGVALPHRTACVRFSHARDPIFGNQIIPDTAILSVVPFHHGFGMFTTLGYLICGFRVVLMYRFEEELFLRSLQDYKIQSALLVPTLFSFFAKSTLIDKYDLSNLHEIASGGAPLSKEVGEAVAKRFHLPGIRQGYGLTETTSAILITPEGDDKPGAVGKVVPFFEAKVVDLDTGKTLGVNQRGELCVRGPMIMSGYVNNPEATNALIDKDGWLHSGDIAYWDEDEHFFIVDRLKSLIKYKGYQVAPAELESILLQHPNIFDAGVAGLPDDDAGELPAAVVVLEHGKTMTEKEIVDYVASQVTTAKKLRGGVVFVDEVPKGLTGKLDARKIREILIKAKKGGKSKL

The target in this test is Luciferin 4-monooxygenase (Photinus pyralis) (UniProt P08659). Put plainly: qHTS profiling assay for firefly luciferase inhibitor/activator using purifed enzyme and Km concentrations of substrates (counterscreen for miR-21 project). Further: nearly all actives have a fitted effect of over 55% in size. Conditions: purified FLuc, luminescence inhibition; series mostly up to 57.5 µM. Summed up:
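Purified P. pyralis luciferase, 10 nM final, with Km-level 10 uM D-luciferin and 10 uM ATP in 50 mM Tris acetate pH 7.5, 10 mM Mg acetate, 0.01% Tween-20, 0.05% BSA; 6-point qHTS titration about 60 µM downward; luminescence read.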
For orientation: In qHTS, concentration-response curves come from the screen itself.
As to `CCOC(=O)C1CCC(CN(Cc2ccc(OC)cc2)S(=O)(=O)c2ccc(F)c(C(=O)Nc3cc(C)ccc3C)c2)CC1` (stereo not given), the Potency entry was “inactive”.

Regarding `CCOc1cc(CNC(=O)c2sc3ncnc(N(C)C4CCCCC4)c3c2C)ccc1OC`, the Potency entry was “inactive”.

As to `COc1ccc(OCCCC(=O)Nc2cccc(S(=O)(=O)N3CCCCCC3)c2)cc1`, the Potency entry was “inactive”.

On to `O=C(NCCc1ccc(Cl)cc1)c1ccc2nc(CCc3ccccc3)oc2c1`, for which the Potency result is “inactive”.

`CCOC(=O)c1sc(/N=C/C2=C(O)CC(C)(C)CC2=O)c(C(=O)OCC)c1C`: the Potency is 19 µM (active).

For `CCOC(=O)c1ccc2c(c1)N(Cc1cccc(OC)c1)C(=O)c1ccccc1S2(=O)=O`, the Potency result was “inactive”.

As for `COc1c(Cl)cc(Cl)cc1C(=O)Nc1cccc2cccnc12`, the Potency entry is “inactive”.

Regarding `CC(=O)N1CCN(c2ccccc2NC(=S)NC(=O)c2cc3ccccc3o2)CC1`, the Potency entry is “inactive”.

As for `CCN(C(=O)COC(=O)c1sccc1C)c1c(N)n(Cc2ccccc2)c(=O)[nH]c1=O`, the Potency entry is “inactive”.

On to `COc1ccccc1-c1nnc(SCC(N)=O)o1`, for which the Potency result is “inactive”.

Turning to `O=C(CN1C(=O)COc2ccc(S(=O)(=O)N3CCOCC3)cc21)N1CCN(c2cccc(Cl)c2)CC1`, the Potency entry is “inactive”.

On to `O=c1c2c(ncn1Cc1ccccc1)nc1n2CCC1`, for which the Potency result is “inactive”.

As to `Cc1noc2ncnc(NCc3ccccc3Cl)c12`, the Potency result is “inactive”.

On to `O=C(O)c1ccc2c3c(cccc13)C(=O)N(OS(=O)(=O)c1ccccc1)C2=O`, for which the Potency is 26.9 µM (active).

`COC(=O)CN(c1nc(C)c(Cl)c(OC)n1)S(=O)(=O)c1ccc(C)cc1`: the Potency entry is “inactive”.

For the compound `O=C(NC(=O)c1ccccc1)Nc1ccccc1O`, the Potency was 1.9 µM (active).

Take `CC(=O)c1ccc(NC(=O)c2cc(-c3cccs3)on2)cc1`: the Potency entry was “inactive”.

Take `Cc1cccc(N(C)C(=O)CS(=O)(=O)c2cccc3nsnc23)c1`: the Potency result is “inactive”.

In the case of `COC(=O)c1cnc(N2CCN(c3ccccc3OC)CC2)c2ccccc12`, the Potency entry is “inactive”.

Take `O=C(Cn1nc(C(F)(F)F)c2c1CCCC2)Nc1ccc(Cl)cc1`: the Potency result was “inactive”.

As to `CCOc1ccc(NC(=O)C2CCN(S(=O)(=O)c3cc(-c4noc(C)n4)ccc3C)CC2)cc1`, the Potency result was “inactive”.

With `CS(=O)(=O)c1ccc(-c2nnn(CC(=O)Nc3ccc4c(c3)OCCO4)n2)cc1`, the Potency result was “inactive”.

For the compound `Oc1ccc(/C=N/N(Cc2ccccc2)c2ccccc2)cc1`, the Potency entry was “inactive”.

Take `O=C(NNC(=O)c1ccc(Cl)cc1Cl)c1cccs1`: the Potency was 12 µM (active).

For the compound `CCOC(=O)c1sc(N)c(C#N)c1COC(=O)C1=COCCO1`, the Potency result is “inactive”.

For the compound `Cc1cc(C)n(CC(=O)Nc2ccc([N+](=O)[O-])cc2)n1`, the Potency entry is “inactive”.

As for `COc1cccc(NC(=O)C(=O)c2cn(CC(=O)N3CCOCC3)c3ccccc23)c1`, the Potency is 5.36 µM (active).

For the compound `Cc1cc(=O)[nH]c(N/N=C/c2ccc3c(c2)OCCO3)n1`, the Potency was 10.7 µM (active).

As to `O=C(Nc1ccccc1)OCc1cn(-c2ccc(Cl)cc2)nn1`, the Potency entry was “inactive”.

As to `COc1ccc(OCc2ccc(-c3nc4ccccc4c(=O)n3N)o2)cc1`, the Potency is 12 µM (active).

On to `Cc1cccnc1CCNC(=O)C1CCC(=O)N(Cc2cccc(F)c2)C1` (stereo not given), for which the Potency result is “inactive”.

Turning to `CC(C)(C)c1ccc(OC2=CS(=O)(=O)c3ccccc32)cc1`, the Potency is 15.1 µM (active).

`CCc1c(-c2ccccc2)nc(N)c(C#N)c1-c1cccs1`: the Potency result was “inactive”.

Turning to `CN(CC(=O)NCCN1CCOCC1)S(=O)(=O)c1ccc(F)cc1`, the Potency result is “inactive”.

Turning to `CC(C)(C)c1ccc(/C=C2\Oc3c(ccc(O)c3CN3CCN(CCO)CC3)C2=O)cc1`, the Potency entry was “inactive”.

With `COc1ccc(-n2nnc(-c3nsc(NC(=O)c4ccc(C)c(C)c4)n3)c2C)cc1Cl`, the Potency result is “inactive”.

Consider `CN=C1C=C/C(=N/N=c2\ccn(O)cc2C)C=C1C`, for which the Potency is 15.1 µM (active).

On to `CCCc1nc2c(C)cc(-c3nc4ccccc4n3C)cc2n1Cc1ccc(-c2ccccc2C(=O)O)cc1`, for which the Potency was 13.5 µM (active).

For `COc1ccccc1NC(=O)c1oc2ccccc2c1NC(=O)C(C)C`, the Potency result was “inactive”.

On to `C[C@H](NC(=O)c1ccccc1)C(=O)OCC(=O)c1c[nH]c2ccccc12`, for which the Potency result was “inactive”.

Take `COc1cccc(OCCn2c(-c3ccc(Br)cc3)nc3ccccc3c2=O)c1`: the Potency entry was “inactive”.

In the case of `CC(=O)c1ccc(NC(=O)CSc2c(C(C)C)cnc3c2c(=O)n(C)c(=O)n3C)cc1`, the Potency result was “inactive”.

In the case of `Cc1cc(C)cc(OCC(=O)Nc2c(C(=O)c3ccccc3)oc3ccccc23)c1`, the Potency entry is “inactive”.

Regarding `C/C(=N\NC(=O)CNC(=O)C(c1ccccc1)c1ccccc1)c1ccc(C)cc1`, the Potency entry is “inactive”.

For `Cc1ccc(-n2cnc3cc(C(=O)NCCC4=CCCCC4)ccc32)cc1Cl`, the Potency result is “inactive”.

In the case of `O=C1c2cccnc2C(Nc2ccc(S(=O)(=O)N3CCCCCC3)cc2)N1Cc1ccccc1` (stereo not given), the Potency entry was “inactive”.

`CN(C(=O)c1cccc(OC2CCN(S(=O)(=O)N(C)C)CC2)c1)C1CCOC1` (stereo not given): the Potency entry is “inactive”.

Take `COc1cccc(/C=N/NC(=O)CNC(=O)c2ccc(S(=O)(=O)N3CCOCC3)cc2)c1OC`: the Potency entry is “inactive”.

Take `COc1ccc(OC)c(S(=O)(=O)Nc2ccccc2F)c1`: the Potency entry is “inactive”.

Regarding `CCCN(C(=O)Cn1cc(S(=O)(=O)N2CCN(c3ccccc3F)CC2)c2ccccc2c1=O)c1cccc(C)c1`, the Potency entry is “inactive”.

With `S=C(NCCc1ccccc1)N1CCCCC1`, the Potency is 16.9 µM (active).

Take `CC(=O)Nc1cccc(/C(C)=N/NC(=O)c2c(-c3ccccc3Cl)noc2C)c1`: the Potency result was “inactive”.

Consider `Cc1sc2ncnc(N3CCC(C(=O)Nc4ccc(F)cc4Cl)CC3)c2c1C`, for which the Potency entry is “inactive”.

Consider `O=C(NNC(=O)c1cc2c(s1)CCCC2)c1ccccc1`, for which the Potency was 26.9 µM (active).

`C/C(=N\NC(=O)Cc1ccc(Cl)cc1)c1ccccn1`: the Potency entry was “inactive”.

For the compound `COc1ccc(Cl)cc1NC(=O)COc1ccc2c(c1)OCO2`, the Potency result was “inactive”.

`COc1ccc(S(=O)(=O)N2CCN(CC(=O)N3c4ccccc4CC3C)CC2)cc1OC` (stereo not given): the Potency result is “inactive”.

Consider `O=C(CNC(=O)c1ccco1)OCC(=O)c1ccccc1`, for which the Potency result is “inactive”.

`COc1ccc(OC)c(NC(=O)C2CCN(S(=O)(=O)c3ccc(C)cc3)CC2)c1`: the Potency entry is “inactive”.

Turning to `CC1CCc2noc(NC(=O)c3ccc([N+](=O)[O-])cc3)c2C1` (stereo not given), the Potency result was “inactive”.

For the compound `O=C(Nc1ccn(Cc2ccccc2)n1)c1n[nH]c([N+](=O)[O-])c1Cl`, the Potency was 0.849 µM (active).

On to `Cc1ccc(-c2nc(SCc3ccc(Br)cc3)n3[nH]c(=O)cc3n2)cc1`, for which the Potency result was “inactive”.

As for `COc1ccc([C@H]2CC(=O)C=C(/C=C/c3ccc(Cl)cc3)C2)cc1`, the Potency entry was “inactive”.

As for `COc1cc(C(=O)NCCS(=O)(=O)N2CCN(c3ccccc3)CC2)cc(OC)c1OC`, the Potency result is “inactive”.

On to `COc1ccccc1CNC(=O)CCCCn1c(=O)c2ccccc2n(CC(=O)Nc2cc(Cl)ccc2C)c1=O`, for which the Potency entry is “inactive”.

In the case of `CCOc1ccc(OCC)c(NC(=O)c2c(C)nn(-c3ccccc3)c2-n2cccc2)c1`, the Potency entry was “inactive”.

Turning to `COc1ccc(NC(=O)c2cnc(NS(=O)(=O)c3ccccc3)nc2)cc1`, the Potency entry was “inactive”.

As to `CC(C)(C)c1ccc(C(=O)NCC(c2ccc(Cl)cc2)N2CCOCC2)cc1` (stereo not given), the Potency entry was “inactive”.

As for `O=[N+]([O-])c1ccccc1NCc1ccccc1Cl`, the Potency entry was “inactive”.

On to `O=C(c1ccco1)N1CCN(C(=O)c2ccc(COc3ccc(F)cc3)o2)CC1`, for which the Potency entry is “inactive”.

Consider `CCN(CC)S(=O)(=O)c1ccc(N2CCOCC2)c(NC(=O)c2ccc(=O)n(C)n2)c1`, for which the Potency result was “inactive”.

As to `CCOc1ccc(N2C(=O)CC(N(CCc3ccc(OC)c(OC)c3)C(=S)Nc3ccccc3)C2=O)cc1` (stereo not given), the Potency entry is “inactive”.

With `CN(Cc1ccco1)S(=O)(=O)c1nnc(NC(=O)c2ccccc2)s1`, the Potency entry is “inactive and 23.9 µM (active)”.

`COc1ccc(-c2nc3ccc(C(=O)NCc4ccc(C)cc4)cc3nc2-c2ccc(OC)cc2)cc1`: the Potency entry is “inactive”.

As to `O=C(c1cc2c(s1)CCC2)N1CCN(c2ccccc2)CC1`, the Potency entry was “inactive”.

On to `CCC1=[N+]([O-])C(C)(/C(C)=N\O)N(O)C1(C)C` (stereo not given), for which the Potency entry was “inactive”.

Consider `CSc1nc(-c2ccccc2Cl)nc2c1Cc1c(CO)cnc(C)c1O2`, for which the Potency result is “inactive”.

With `COc1cc(CC(=O)Nc2nc(-c3ccc(F)c(F)c3)cs2)cc(OC)c1OC`, the Potency entry is “inactive”.

Consider `Cc1nc(-c2ccc([N+](=O)[O-])cc2)c(-c2ccccc2)o1`, for which the Potency result was “inactive”.

Consider `CCOC(=O)c1sc(NC(=O)c2sc(C)nc2C)nc1C`, for which the Potency was 6.01 µM (active).

For the compound `COC(=O)c1ccccc1NS(=O)(=O)c1ccc2c(c1)CCCN2C(C)=O`, the Potency result was “inactive”.

`COc1ccc(NS(=O)(=O)c2cc(NC(=O)/C=C/c3cc(OC)c(OC)c(OC)c3)ccc2N2CCCCC2)cc1`: the Potency entry was “inactive”.

`O=C(N/N=C/c1cccc(OC(=O)c2ccc([N+](=O)[O-])cc2)c1)c1cccnc1`: the Potency entry is “inactive”.

Take `Cc1ccc(C)c(CN2C(=O)c3ccccc3S(=O)c3ccc(C(=O)N4CCOCC4)cc32)c1` (stereo not given): the Potency entry is “inactive”.

As for `Cc1cc2nc3c(=O)n(Cc4ccccc4)c(=O)[nH]c3nc2cc1N`, the Potency result was “inactive”.

Consider `COc1ccc(NC(=O)CN(C)C(=O)c2ccc(COc3ccccc3)o2)cc1`, for which the Potency result was “inactive”.

Regarding `CCOC(=O)c1nc(-c2ccc3c(c2)OCO3)[nH]c1C`, the Potency was 15.1 µM (active).

Take `Cc1sc2ncnc(N3CCC(C(=O)NNC(=O)c4ccc(F)cc4)CC3)c2c1C`: the Potency entry was “inactive”.

As to `CCc1cccc(NC(=O)CN(C)S(=O)(=O)c2ccc3[nH]c4c(c3c2)CCCC4)c1`, the Potency entry is “inactive”.

As for `COCCNC(=O)CSc1nc(-c2ccccc2)[nH]c1-c1ccc(C)cc1`, the Potency entry was “inactive”.

With `C/C(=N\OC(=O)c1ccccc1)c1c(C)nc2cc(C)ccn12`, the Potency entry is “inactive”.

`CCOC(=O)C1CCCN(CC(=O)Nc2cc(C)c3c(=O)oc4ccccc4c3n2)C1` (stereo not given): the Potency entry is “inactive”.

Take `O=C(CCS(=O)(=O)c1cc(Br)cc2c1N(C(=O)C1CC1)CC2)Nc1ccc(C(F)(F)F)cc1`: the Potency result is “inactive”.

For `COc1ccc(C)cc1NC(=O)c1cc(-c2ccccc2)nc2c1cnn2C(C)C`, the Potency result is “inactive”.

Turning to `CCCOc1ccc(NC(=O)C2CCCNC2=O)cc1` (stereo not given), the activity change, negative = inhibition is 3.63% [at 2.3 µM] (inactive).

Turning to `CCCC(=O)Nc1cc(C(=O)NCc2ccc(OC)cc2)ccc1S(=O)(=O)c1ccc(Cl)cc1`, the Potency entry is “inactive”.

On to `O=C(Nc1nnc(-c2ccccc2)o1)c1cc(-c2cccs2)nc2ccccc12`, for which the Potency was 19 µM (active).

For the compound `NC(=O)c1c(NC(=O)c2ccccc2)sc2c1CCCC2`, the Potency is 0.675 µM (active).

Consider `Cc1ccc(C)c2c1cc(C)c1nnc(SCC(=O)Nc3cccc(C(=O)O)c3)n12`, for which the Potency result was “inactive”.

On to `CCNC(=O)CC1C(=O)N(c2ccc(F)cc2)C(=O)N1CCc1sccc1C` (stereo not given), for which the Potency result is “inactive”.

Turning to `CCCOc1ccccc1-c1nc(SCCC(=O)O)n[nH]1`, the Potency entry was “inactive”.

With `CCS(=O)(=O)Nc1cccc(-c2cc(-c3ccccc3)c3cc(C)ccc3n2)c1`, the Potency entry is “inactive”.

On to `CCC(C(=O)Nc1cccc(Cl)c1C)n1nc(-c2ccc(C)cc2)ccc1=O` (stereo not given), for which the Potency entry was “inactive”.

In the case of `Cc1ccc(-n2ncc3c(Nc4cccc(C(=O)O)c4)ncnc32)cc1`, the Potency is 0.953 µM (active).

Take `Nc1[nH][nH]c(=O)c1N=Nc1ccc2c(c1)OCO2`: the Potency is 13.5 µM (active).

Source of the values: PubChem BioAssay AID588342 (National Center for Advancing Translational Sciences (NCATS), 2011).
